PubChem BioAssay
The source made the active and inactive calls. Unless noted, no stated cut-off is given here; in the data, active means inhibition above about 42%; inactive means the rest.

Assays:
[1] = target: Nuclear receptor coactivator 3 (Homo sapiens) (UniProt Q9Y6Q9); test: NCOA3 GAL4-fusion reporter inhibition – cell-based, luminescence, quadruplicate, confirmation (AID 588792;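 active means mean inhibition over 43.08%, the solvent-only control mean plus 3 SD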;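 further: 0% = DMSO treated cells and 100% = gossypol at 36 µM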); details: HEK293 GAL4-SRC3 luciferase reporter, at 3.6 µM, stronger effect = higher value
[2] = system: transactivating tegument protein VP16 (Human herpesvirus 1), Gal4-VP16 luciferase reporter; test: repression of VP16-driven luciferase reporter – cell-based, luminescence, high throughput, counter-screen for SRC3 inhibitor project (AID 588794; in the data active means inhibition above about 30%); details: mammalian cells, at 3.6 µM, stronger effect = higher value
[3] = target: Nuclear receptor coactivator 1 (Homo sapiens) (UniProt Q15788); test: NCOA1 GAL4-fusion reporter inhibition – cell-based, luminescence, quadruplicate, confirmation (AID 588820;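 active means mean inhibition above 46.68%, the untreated control wells mean plus 3 SD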;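 further: 0% = DMSO wells and 100% = gossypol 36 µM treated wells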); details: HEK293 GAL4-SRC1 luciferase reporter, at 3.6 µM, stronger effect = higher value
[4] = repression of VP16-driven luciferase reporter – cell-based, luminescence, high throughput, counter-screen for SRC1 inhibitor project (AID 588824; in the data active means inhibition above about 25%); details: cell-based VP16 transactivation luciferase luminescence; at 3.6 µM; stronger effect = higher value
[5] = StAR promoter reporter inhibitors, counter-screen for LRH-1 inverse agonist project, cell-based, luminescence, high throughput (AID 651611; in the data active means inhibition above about 28%); details: StAR promoter luciferase reporter counterscreen, at 3.6 µM, stronger effect = higher value
[6] = target: Nuclear receptor subfamily 5 group A member 2 (Homo sapiens) (UniProt O00482); test: NR5A2 activity suppression in reporter cells – cell-based, luminescence, confirmation (AID 651613); details: cell-based LRH-1 luciferase reporter, inverse agonism; at 3.6 µM; stronger effect = higher value;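 further: HEK293T cells co-transfected with LRH-1 and StAR promoter luciferase reporter; 0% = vehicle wells and 100% = parental cells lacking receptor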
[7] = target: Steroidogenic factor 1 (Homo sapiens) (UniProt Q13285); test: inverse agonism at SF1 nuclear receptor – cell-based, luminescence, high throughput, counter-screen for LRH-1 inverse agonist project (AID 651614; in the data active means inhibition above about 44%;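 further: cells cotransfected with StAR promoter reporter and SF1 expression vector; 0% = vehicle on cells with receptor and 100% = vehicle on cells lacking receptor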); details: cell-based SF1 luciferase reporter, at 3.6 µM, stronger effect = higher value
[8] = compounds suppressing VP16-driven luciferase signal – cell-based, luminescence, high throughput, counter-screen for LRH-1 inverse agonist project (AID 651615; in the data active means inhibition above about 33%); details: Gal4-VP16 luciferase reporter cells, at 3.6 µM, stronger effect = higher value
[9] = system: transactivating tegument protein VP16 (Human herpesvirus 1); test: compounds suppressing VP16-driven luciferase signal – cell-based, luminescence, single concentration, counter-screen for SRC2 inhibitor project (AID 652007; in the data active means inhibition above about 36%); details: cell-based VP16 transactivation luciferase reporter, at 8.9 µM, stronger effect = higher value
[10] = target: Nuclear receptor coactivator 2 (Homo sapiens) (UniProt Q15596); test: inhibition of GAL4-SRC2 driven luciferase expression – cell-based, luminescence, HEK293, triplicate, confirmation (AID 652008;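 active means mean inhibition above 46.5%, the solvent-only control mean plus 3 SD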;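 further: 0% = DMSO-treated cells and 100% = Gossypol at 36 µM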); details: HEK293 GAL4-SRC2 luciferase reporter, at 8.9 µM, stronger effect = higher value

Chain of Nuclear receptor subfamily 5 group A member 2 (Homo sapiens) (O00482 whole entry, looked up): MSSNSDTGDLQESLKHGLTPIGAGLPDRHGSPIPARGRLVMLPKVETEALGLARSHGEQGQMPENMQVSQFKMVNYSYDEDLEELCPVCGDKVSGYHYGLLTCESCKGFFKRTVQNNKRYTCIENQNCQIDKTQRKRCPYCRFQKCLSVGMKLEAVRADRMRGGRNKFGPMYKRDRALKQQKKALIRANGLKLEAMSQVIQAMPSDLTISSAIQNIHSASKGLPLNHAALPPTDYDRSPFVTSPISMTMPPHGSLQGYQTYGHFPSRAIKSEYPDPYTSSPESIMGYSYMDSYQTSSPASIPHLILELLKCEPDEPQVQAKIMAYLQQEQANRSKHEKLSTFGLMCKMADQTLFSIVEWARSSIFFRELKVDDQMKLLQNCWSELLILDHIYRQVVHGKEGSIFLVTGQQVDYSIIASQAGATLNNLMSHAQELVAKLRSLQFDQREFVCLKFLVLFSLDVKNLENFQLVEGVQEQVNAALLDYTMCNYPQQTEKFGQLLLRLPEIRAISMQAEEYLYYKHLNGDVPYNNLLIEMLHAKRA
Chain of Steroidogenic factor 1 (Homo sapiens) (Q13285 whole entry, looked up, the tested form may be a part): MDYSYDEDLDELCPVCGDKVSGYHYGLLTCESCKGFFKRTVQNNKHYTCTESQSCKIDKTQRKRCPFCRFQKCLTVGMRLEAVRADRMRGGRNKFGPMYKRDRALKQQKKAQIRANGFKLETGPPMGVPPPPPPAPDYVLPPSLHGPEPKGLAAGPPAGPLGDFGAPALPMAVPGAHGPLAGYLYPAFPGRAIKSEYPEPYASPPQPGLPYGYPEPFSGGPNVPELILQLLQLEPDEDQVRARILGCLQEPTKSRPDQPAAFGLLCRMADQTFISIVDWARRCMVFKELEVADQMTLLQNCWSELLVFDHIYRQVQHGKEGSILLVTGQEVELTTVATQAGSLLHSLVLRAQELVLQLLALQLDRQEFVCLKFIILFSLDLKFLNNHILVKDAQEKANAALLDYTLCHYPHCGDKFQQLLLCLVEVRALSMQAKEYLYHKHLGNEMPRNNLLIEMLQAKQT
Chain of Nuclear receptor coactivator 1 (Homo sapiens) (Q15788 whole entry, looked up, the tested form may be a part): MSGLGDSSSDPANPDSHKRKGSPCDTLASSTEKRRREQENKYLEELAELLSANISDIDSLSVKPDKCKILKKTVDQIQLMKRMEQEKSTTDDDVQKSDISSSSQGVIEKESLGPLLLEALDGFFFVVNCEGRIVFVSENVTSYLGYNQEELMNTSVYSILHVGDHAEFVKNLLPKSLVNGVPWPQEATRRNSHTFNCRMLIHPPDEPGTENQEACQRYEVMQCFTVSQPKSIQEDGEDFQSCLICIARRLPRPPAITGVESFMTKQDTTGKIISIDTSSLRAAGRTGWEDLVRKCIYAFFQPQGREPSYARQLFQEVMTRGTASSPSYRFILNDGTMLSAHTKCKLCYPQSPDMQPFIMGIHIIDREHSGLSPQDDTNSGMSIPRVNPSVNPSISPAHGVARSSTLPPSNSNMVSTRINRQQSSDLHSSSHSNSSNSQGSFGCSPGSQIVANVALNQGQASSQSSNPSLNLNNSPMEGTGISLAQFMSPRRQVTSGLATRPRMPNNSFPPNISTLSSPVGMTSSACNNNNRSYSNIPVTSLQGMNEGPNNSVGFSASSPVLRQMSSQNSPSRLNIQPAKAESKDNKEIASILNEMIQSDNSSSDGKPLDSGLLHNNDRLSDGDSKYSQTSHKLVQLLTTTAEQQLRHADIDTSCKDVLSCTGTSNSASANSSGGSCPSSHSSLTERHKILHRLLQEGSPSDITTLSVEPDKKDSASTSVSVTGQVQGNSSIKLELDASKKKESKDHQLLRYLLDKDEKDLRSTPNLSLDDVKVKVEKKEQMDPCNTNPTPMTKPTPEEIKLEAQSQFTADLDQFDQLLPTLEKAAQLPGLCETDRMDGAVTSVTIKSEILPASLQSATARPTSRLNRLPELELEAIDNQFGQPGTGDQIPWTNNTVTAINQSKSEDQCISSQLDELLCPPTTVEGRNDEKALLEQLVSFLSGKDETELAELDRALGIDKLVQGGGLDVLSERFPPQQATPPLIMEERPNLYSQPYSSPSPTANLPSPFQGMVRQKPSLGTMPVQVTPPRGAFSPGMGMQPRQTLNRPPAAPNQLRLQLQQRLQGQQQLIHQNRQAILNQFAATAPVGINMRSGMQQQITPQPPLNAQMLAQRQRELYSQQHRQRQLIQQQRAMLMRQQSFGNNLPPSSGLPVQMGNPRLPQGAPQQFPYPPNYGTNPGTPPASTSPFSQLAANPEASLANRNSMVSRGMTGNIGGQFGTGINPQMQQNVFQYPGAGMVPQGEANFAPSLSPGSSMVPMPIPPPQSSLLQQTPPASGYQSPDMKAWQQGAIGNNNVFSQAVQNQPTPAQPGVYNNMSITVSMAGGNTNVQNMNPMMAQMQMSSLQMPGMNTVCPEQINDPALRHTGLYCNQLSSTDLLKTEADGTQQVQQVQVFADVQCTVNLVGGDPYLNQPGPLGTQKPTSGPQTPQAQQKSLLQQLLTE
Chain of Nuclear receptor coactivator 3 (Homo sapiens) (Q9Y6Q9 whole entry, looked up, the tested form may be a part): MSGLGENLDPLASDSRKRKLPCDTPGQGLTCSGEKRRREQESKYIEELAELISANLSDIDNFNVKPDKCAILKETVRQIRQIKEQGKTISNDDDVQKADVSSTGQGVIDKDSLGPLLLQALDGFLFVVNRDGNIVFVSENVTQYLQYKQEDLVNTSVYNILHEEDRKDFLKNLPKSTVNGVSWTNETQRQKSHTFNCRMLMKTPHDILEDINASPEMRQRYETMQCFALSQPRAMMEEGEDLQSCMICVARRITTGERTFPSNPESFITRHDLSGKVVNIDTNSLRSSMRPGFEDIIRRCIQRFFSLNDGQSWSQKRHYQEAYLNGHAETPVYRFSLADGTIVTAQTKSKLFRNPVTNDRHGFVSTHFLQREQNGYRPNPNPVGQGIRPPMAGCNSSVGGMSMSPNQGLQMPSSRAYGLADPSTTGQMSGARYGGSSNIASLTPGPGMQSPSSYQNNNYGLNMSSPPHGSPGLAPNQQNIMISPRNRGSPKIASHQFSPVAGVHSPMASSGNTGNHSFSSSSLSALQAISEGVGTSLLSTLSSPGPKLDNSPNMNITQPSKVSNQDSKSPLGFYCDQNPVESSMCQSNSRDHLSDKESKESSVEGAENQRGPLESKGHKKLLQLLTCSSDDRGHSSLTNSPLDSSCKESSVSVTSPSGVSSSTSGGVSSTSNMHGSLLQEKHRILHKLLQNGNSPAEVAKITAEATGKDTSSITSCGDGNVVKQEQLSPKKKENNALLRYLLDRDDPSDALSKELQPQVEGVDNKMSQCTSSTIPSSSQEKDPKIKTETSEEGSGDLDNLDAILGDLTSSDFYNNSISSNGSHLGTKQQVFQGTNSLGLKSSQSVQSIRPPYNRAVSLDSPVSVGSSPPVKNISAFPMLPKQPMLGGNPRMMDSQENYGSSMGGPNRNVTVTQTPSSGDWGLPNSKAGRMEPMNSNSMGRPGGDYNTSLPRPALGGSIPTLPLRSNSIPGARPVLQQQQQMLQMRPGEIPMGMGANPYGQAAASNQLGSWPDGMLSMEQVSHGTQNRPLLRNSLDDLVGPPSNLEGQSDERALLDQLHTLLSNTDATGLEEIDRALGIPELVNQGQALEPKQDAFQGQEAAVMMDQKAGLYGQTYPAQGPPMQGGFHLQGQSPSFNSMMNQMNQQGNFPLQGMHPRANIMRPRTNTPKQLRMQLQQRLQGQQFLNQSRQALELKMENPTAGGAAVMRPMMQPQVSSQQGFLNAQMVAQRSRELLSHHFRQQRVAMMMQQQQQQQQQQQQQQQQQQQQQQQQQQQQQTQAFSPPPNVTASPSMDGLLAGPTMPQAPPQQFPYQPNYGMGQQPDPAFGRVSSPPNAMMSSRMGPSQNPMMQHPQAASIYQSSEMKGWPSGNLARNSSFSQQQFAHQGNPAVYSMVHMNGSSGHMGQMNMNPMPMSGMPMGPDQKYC

| SMILES | inhibition [1] | inhibition [2] | inhibition [3] | inhibition [4] | inhibition [5] | inhibition [6] | inhibition [7] | inhibition [8] | inhibition [9] | inhibition [10] |
| --- | --- | --- | --- | --- | --- | --- | --- | --- | --- | --- |
| COc1cccc(-c2nnc3n2N=C(C(C)(C)C)CS3)c1 | 89.1% (active) | 64.5% (active) | 72.3% (active) | 71.4% (active) | 56.7% (active) | 64.9% (active) | 60.9% (active) | 75.4% (active) | 26.6% (inactive) | 73.7% (active) |
| CC(C)c1ccc(-c2nc3ccccc3s2)cc1 | 80.1% (active) | 73.8% (active) | 56% (active) | 53.8% (active) | 78.9% (active) | 42.9% (active) | 74.5% (active) | 51.7% (active) | 64.7% (active) | 86.8% (active) |
| O=c1c2ccccc2oc2cc(C#CC3(O)CCCCC3)ccc12 | 32.4% (inactive) | 33.5% (active) | -2.8% (inactive) | -14.8% (inactive) | -28.9% (inactive) | -129% (inactive) | -33.5% (inactive) | -40.4% (inactive) | -4.85% (inactive) | 48.9% (active) |
| Nc1ccc(Oc2ccccc2-c2ccccc2)cc1 | 42.6% (inactive) | 17.6% (inactive) | 14.7% (inactive) | 19% (inactive) | 30.3% (active) | 53.5% (active) | 49.6% (active) | 39.6% (active) | 80.5% (active) | 87.8% (active) |
| Cc1ccc(C(=O)Nc2sc(C)c(-c3ccccc3)c2C(N)=O)cc1[N+](=O)[O-] | 64% (active) | 50% (active) | 29.8% (inactive) | 22.4% (inactive) | 47.7% (active) | -41.3% (inactive) | 38.9% (inactive) | 10.9% (inactive) | 71.9% (active) | 74.1% (active) |
